Source: PubChem BioAssay AID651650 (Sanford-Burnham Center for Chemical Genomics, 2012)

These compounds were tested against Neuropilin-1 (Homo sapiens) (UniProt O14786) (assay: blockers of CendR peptide binding to NRP-1 – biochemical, FP and AlphaScreen panel, dose response (AID 651650)). Conditions: NRP-1 b1b2 / RPARPAR peptide binding, FP or AlphaScreen; run 1, at 100 µM (top of the series).
Sequence of Neuropilin-1 (Homo sapiens) (O14786 whole entry, looked up): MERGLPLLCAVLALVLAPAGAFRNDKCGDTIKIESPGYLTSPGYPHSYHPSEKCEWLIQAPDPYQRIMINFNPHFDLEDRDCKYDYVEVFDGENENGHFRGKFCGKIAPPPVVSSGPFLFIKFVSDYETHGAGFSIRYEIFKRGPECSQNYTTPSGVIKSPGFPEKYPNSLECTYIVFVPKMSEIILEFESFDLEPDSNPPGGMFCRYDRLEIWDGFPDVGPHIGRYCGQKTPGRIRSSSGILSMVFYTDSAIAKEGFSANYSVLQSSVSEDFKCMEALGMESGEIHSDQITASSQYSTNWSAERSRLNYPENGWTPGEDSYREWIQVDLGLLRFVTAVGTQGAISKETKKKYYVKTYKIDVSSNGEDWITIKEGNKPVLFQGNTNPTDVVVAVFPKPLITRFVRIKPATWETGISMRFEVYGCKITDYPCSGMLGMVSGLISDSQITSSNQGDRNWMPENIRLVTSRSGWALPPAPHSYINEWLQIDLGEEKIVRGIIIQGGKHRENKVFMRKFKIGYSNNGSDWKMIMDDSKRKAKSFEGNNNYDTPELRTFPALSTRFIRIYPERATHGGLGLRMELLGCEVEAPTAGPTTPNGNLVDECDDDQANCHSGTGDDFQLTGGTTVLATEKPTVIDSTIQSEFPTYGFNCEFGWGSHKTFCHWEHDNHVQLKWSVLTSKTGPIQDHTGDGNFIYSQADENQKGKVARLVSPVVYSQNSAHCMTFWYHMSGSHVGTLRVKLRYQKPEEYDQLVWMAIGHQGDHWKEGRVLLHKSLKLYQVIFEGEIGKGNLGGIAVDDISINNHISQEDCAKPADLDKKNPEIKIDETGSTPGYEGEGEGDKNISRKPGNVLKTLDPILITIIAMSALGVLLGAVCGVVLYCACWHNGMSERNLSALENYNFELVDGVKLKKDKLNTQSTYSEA

**Q.** How did the inhibition turn out when `Cc1ccc(C(=O)C2CN3CCC2CC3)cc1` (centres undefined) was run?
**A.** Its inhibition is 26.3%.

**Q.** How did the inhibition turn out when `Cc1c(NP(=O)(C(C)(C)C)C(C)(C)C)c(=O)n(-c2ccccc2)n1C` was run?
**A.** The inhibition was 31.8%.

**Q.** `Cc1ccc(C2(O)CCN3CCCCC32)cc1` (centres undefined) was tested. Which inhibition did it give?
**A.** The inhibition was -5.87%.

**Q.** With `CCC1C2Cc3ccc(O)cc3C1(CC)CCN2C` (centres undefined) as the compound, how does the inhibition read?
**A.** Its inhibition is 3.24%.

**Q.** For `O=C1C=CC(=O)C2C1C1(Cl)C(Cl)=C(Cl)C2(Cl)C1(Cl)Cl` (centres undefined), which inhibition is on record?
**A.** The inhibition was 44.9%.

**Q.** For `CC(=O)OC1CC[C@]2(C#N)[C@H]3CC[C@]4(C)[C@H](C5C=CC(=O)O5)CCC4(O)C3CCC2(O)C1` (some centres undefined), which inhibition is on record?
**A.** Its inhibition is 58.3%.

**Q.** Which inhibition does the source give for `CN1C[C@H](CO)C=C2c3cccc4[nH]cc(c34)C[C@H]21` here?
**A.** Its inhibition is 51.6%.

**Q.** `O=S(=O)(c1cc(Cl)cc(Cl)c1)N1Cc2cc(-c3ccccc3)ccc2-n2nncc2C1` was tested. Which inhibition did it give?
**A.** Its inhibition is 13.6%.

**Q.** `CC1(C)CN=C(Nc2ccc(F)c(Cl)c2)S1` was tested. Which inhibition did it give?
**A.** Its inhibition is 82.2%.

**Q.** Which inhibition does the source give for `C=CCN1C(=O)C2(C(C(=O)OCC)=C(N)Oc3ccccc32)c2c1c1ccccc1oc2=O` (centres undefined) here?
**A.** The inhibition was 4.11%.

**Q.** For `COC(=O)C1=C(c2ccc(F)cc2OCc2ccccc2)C[C@@H]2CC[C@H]1N2C(=O)NCCNC(C)=O`, which inhibition is on record?
**A.** Its inhibition is 95.9%.

**Q.** `COC(=O)C1=C(c2cccc(C#N)c2)C[C@@H]2CC[C@H]1N2C(=O)NCCO` was tested. Which inhibition did it give?
**A.** Its inhibition is 39.7%.

**Q.** `CCC(=NCCc1ccccc1)c1c(O)n(C2CCCCC2)c(=O)[nH]c1=O` was tested. Which inhibition did it give?
**A.** Its inhibition is 42.9%.

**Q.** For `Cc1ccc(Cn2nnnc2CN2CCC(n3nnc4ccccc43)CC2)cc1`, which inhibition is on record?
**A.** Its inhibition is 15.9%.
